IDH1 R132H inh: human IDH1 R132H inhibition; O75874; IDH1-R132H enzyme, NADPH consumption, diaphorase/resazurin fluorescence; Potency, µM (doses to about 76.6 µM), most hits filed as inhibitors; 390,000 tested, 0.093% active; AID 602179; further: nearly all actives have a fitted effect of over 65% in size
Target sequence (O75874 whole entry R132H, stated change not applied): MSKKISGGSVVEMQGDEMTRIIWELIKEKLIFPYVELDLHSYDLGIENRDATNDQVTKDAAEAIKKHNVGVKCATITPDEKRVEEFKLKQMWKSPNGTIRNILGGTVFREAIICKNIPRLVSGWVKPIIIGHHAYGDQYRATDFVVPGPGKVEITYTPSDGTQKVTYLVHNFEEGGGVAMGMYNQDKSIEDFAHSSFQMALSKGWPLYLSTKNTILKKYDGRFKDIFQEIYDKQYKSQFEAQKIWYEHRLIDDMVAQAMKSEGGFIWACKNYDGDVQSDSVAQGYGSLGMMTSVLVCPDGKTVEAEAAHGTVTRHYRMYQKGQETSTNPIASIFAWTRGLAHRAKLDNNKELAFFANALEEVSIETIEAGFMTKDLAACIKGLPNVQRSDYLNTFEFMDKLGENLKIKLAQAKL
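IDH1-R132H (0.5 ug/mL) preincubated 30 min with compound, then NADPH (0.016 mM) and alpha-KG (2 mM) added; 80 min at RT, pH 7.5. Remaining NADPH coupled via diaphorase/resazurin to fluorescence (540/590 nm); concentration-response curves normalized to no-enzyme control.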
IL2 activator: activators of IL-2; IL-2 activation reporter assay, cell-based qHTS; stimulated with anti-CD3/CD4/CD28 beads; in transgenic mouse T cells; activation, % (series mostly up to about 46 µM); 360,000 tested, 0.065% active; AID 652025; in the data active means activation above about 50%; inconclusive means mostly about 30% to 49%
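Unstimulated transgenic mouse T cells preincubated 60 min with compound, then stimulated with anti-CD3/anti-CD4-coated beads plus anti-CD28 for 18 h at 37 degrees C. IL-2 response read as EGFP and DsRed fluorescence by plate cytometry.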
BRCA1 expr act: increases BRCA1 expression. MCF7-BRCA1-FFLuc reporter, luminescence, 48 h; response scale: scaled: vehicle 0%, 10 µM genistein 100%. Potency, µM (doses to about 46.1 µM), hits mostly activators. 380,000 tested, 1.1% active; further: nearly all actives have a fitted effect of over 80% in size
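48 h compound treatment of MCF7-BRCA1-FFLuc cells (phenol-red free MEM, 37 °C), then 15 min with luciferase substrate and luminescence imaging.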
TrxR1 substrate: rat thioredoxin reductase 1 substrate activity; O89049; Potency, µM (series often up to 114 µM); AID 588456; 390,000 tested, 0.01% active; purified TrxR1 substrate turnover, NADPH consumption readout; further: nearly all actives have a fitted effect of over 50% in size
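Rat TrxR1, dispensed at 90 nM, was prereduced with 400 uM NADPH (final) for 5 min at ~22 deg C, then incubated with compound 15 min before 400 uM selenite. A first-read NADPH fluorescence drop versus no-compound background flagged substrates.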
Giardia killer: kills Giardia lamblia; Giardia lamblia trophozoite viability; activity change, % at 7.66 µM, hits read low; 340,000 tested, 0.15% active; AID 540267; in the data active means activity change below about -80%; inconclusive means between about -30% and that limit;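 further: parasites exposed to compound for two days anaerobically before the ATP read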
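Luminescence from cellular ATP indicates surviving trophozoites (100 cells/well) following 48 hrs anaerobic compound treatment at 37 deg C; signal develops 15-30 min at room temperature.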
rTrxR1 inhibitor: blocks rat thioredoxin reductase 1 | 390,000 tested, 1% active | AID 588453 | Potency, µM (series often up to 114 µM), most hits filed as inhibitors | O89049 | recombinant rTrxR1, NADPH fluorescence consumption, selenite substrate; further: nearly all actives have a fitted effect of over 65% in size
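Rat TrxR1 (90 nM in the dispensed reagent) was pre-reduced with 400 uM NADPH for 5 min at room temperature, then incubated with compound for 15 min. After 400 uM selenite was added, NADPH fluorescence (Ex 340/Em 450 nm) was followed for 8 min.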
Numbers stand for hits; [ ] = remark or other dose. Hits are enriched below; roughly 2.2% of the tested compounds scored in any of these assays. Unless noted, the call rests on the fitted dose curve; in most records, active means well fitted curve in the direction sought with a large enough effect; inconclusive means small, poorly fitted or top-dose-only effect, or another doubt; inactive means no such curve, though single readings can be large; an effect the other way counts as inactive or inconclusive.

Screening O=C(N/N=C/c1ccccc1)c1ccc(N2CCOCC2)c([N+](=O)[O-])c1 returned IDH1 R132H inh inactive, IL2 activator inactive, BRCA1 expr act inactive, TrxR1 substrate inactive, Giardia killer inactive and rTrxR1 inhibitor inactive.
For Cc1ccc(C(=O)OCC(=O)N(CC(C)C)c2c(N)n(Cc3ccccc3)c(=O)[nH]c2=O)cc1[N+](=O)[O-] the results were IDH1 R132H inh inactive, IL2 activator inactive, BRCA1 expr act inactive, TrxR1 substrate inactive, Giardia killer inactive and rTrxR1 inhibitor inactive.
Screening CC(Oc1ccccc1)C(=O)Nc1ccccc1C(=O)OCc1cc(=O)n2nc(C(C)C)sc2n1 (stereo not given) returned IDH1 R132H inh inactive, TrxR1 substrate inactive and rTrxR1 inhibitor inactive.
Screening CCOC(=O)N1CCN(Cc2nc3cc(NC(=O)c4ccccc4Cl)ccc3n2C(C)C)CC1 returned IDH1 R132H inh inactive, TrxR1 substrate inactive and rTrxR1 inhibitor inactive.
Screening O=C(CCS(=O)(=O)c1cccc2nonc12)Nc1c(F)cccc1F returned IDH1 R132H inh inactive, TrxR1 substrate inactive[2.29 µM] and rTrxR1 inhibitor 32µM.
CC(=O)Nc1cccc(NC(=S)Nc2cccc(Cl)c2Cl)c1 was read as IDH1 R132H inh inactive, IL2 activator inactive, BRCA1 expr act inactive, TrxR1 substrate inactive, Giardia killer inactive and rTrxR1 inhibitor 32µM.
Oc1cc2cc(-c3csc(-c4ccc(F)cc4)n3)cc3c2n1CCC3 was read as BRCA1 expr act 13µM, TrxR1 substrate inactive and rTrxR1 inhibitor inactive.
Screening COc1ccc(/C=C/c2nnc(NC(=O)COc3ccccc3)s2)cc1 returned IDH1 R132H inh inactive, IL2 activator inactive, BRCA1 expr act inconclusive, TrxR1 substrate inactive, Giardia killer inactive and rTrxR1 inhibitor inactive.
`Cc1ccc(NCCC(=O)c2ccc(Cl)cc2)cc1C` gave IDH1 R132H inh inactive, IL2 activator inactive, BRCA1 expr act inactive, TrxR1 substrate inactive, Giardia killer inactive and rTrxR1 inhibitor 50µM.
Screening O=C(CCl)Nc1ccccc1Sc1ccccc1 returned IDH1 R132H inh inactive, IL2 activator inactive, BRCA1 expr act inactive, TrxR1 substrate inactive, Giardia killer inactive and rTrxR1 inhibitor 40µM.
For O=[N+]([O-])c1ccc(O)c(/C=N/n2cnc3ccccc32)c1 the results were IDH1 R132H inh inactive, IL2 activator inactive, BRCA1 expr act inactive, TrxR1 substrate inactive, Giardia killer inactive and rTrxR1 inhibitor inactive.
Screening CCCN(Cc1cccs1)C(=O)Nc1ccc(F)c(Cl)c1 returned IDH1 R132H inh inactive, TrxR1 substrate inactive and rTrxR1 inhibitor inactive.
For Cc1ncc([N+](=O)[O-])n1CCOC(=O)NC(NCc1cccnc1)C(Cl)(Cl)Cl (stereo not given) the results were IDH1 R132H inh inactive, IL2 activator inactive, BRCA1 expr act inactive, TrxR1 substrate inactive, Giardia killer -92 and rTrxR1 inhibitor inactive.
`COc1ccc2nc(NC(=O)CSc3nnc(-c4ccoc4C)n3C)sc2c1` gave IDH1 R132H inh inactive, IL2 activator inactive, BRCA1 expr act 5.62µM, TrxR1 substrate inactive, Giardia killer inactive and rTrxR1 inhibitor inactive.
For CCC(C(=O)N1CCN(c2cc(Cl)ccc2C)CC1)n1nc(C)n2c(cc3occc32)c1=O (stereo not given) the results were IDH1 R132H inh inactive, BRCA1 expr act inactive, TrxR1 substrate inactive and rTrxR1 inhibitor inconclusive.
Screening Cc1cc(-c2csc(N)n2)c(C)n1Cc1ccco1 returned IDH1 R132H inh inactive, IL2 activator inactive, BRCA1 expr act inactive, TrxR1 substrate inactive, Giardia killer inactive and rTrxR1 inhibitor 15.8µM.
Screening CCC(c1ccc(O)c(O)c1)C(CC)c1ccc(O)c(O)c1 (stereo not given) returned IDH1 R132H inh inactive, IL2 activator inactive, BRCA1 expr act inactive, TrxR1 substrate inactive, Giardia killer inactive and rTrxR1 inhibitor 7.9µM.
O=[N+]([O-])c1cc(F)c2cccnc2c1O was read as IDH1 R132H inh inactive, IL2 activator inactive, BRCA1 expr act inactive, TrxR1 substrate inactive, Giardia killer inactive and rTrxR1 inhibitor 45µM.
`CCN(CC)CCNC(=O)c1cc2c(=O)n(C)c3cc(Cl)ccc3c2s1` gave IDH1 R132H inh inactive, BRCA1 expr act inactive, TrxR1 substrate inactive and rTrxR1 inhibitor inactive.
CSCCC1C(C#N)=C(N)Oc2n[nH]c(-c3cccs3)c21 (stereo not given) was read as IDH1 R132H inh inactive, IL2 activator inactive, BRCA1 expr act inactive, TrxR1 substrate inactive, Giardia killer inactive and rTrxR1 inhibitor 10µM.
For CCCNC(=O)c1nnsc1S(=O)(=O)c1ccc(Cl)cc1 the results were IDH1 R132H inh inactive, IL2 activator inactive, BRCA1 expr act inactive, TrxR1 substrate inactive, Giardia killer inactive and rTrxR1 inhibitor inconclusive.
Screening Cc1ccc(CNC(=O)C(CC(C)C)N2Cc3ccccc3C2=O)cc1 (stereo not given) returned IDH1 R132H inh inactive, TrxR1 substrate inactive and rTrxR1 inhibitor inactive.
Screening O=C(CSc1nc2ccsc2c(=O)n1Cc1ccc(F)cc1)NCc1ccc(Cl)cc1 returned IDH1 R132H inh inactive, BRCA1 expr act inactive, TrxR1 substrate inactive and rTrxR1 inhibitor inactive.
Cc1ccccc1NC(=O)/C(C#N)=C/c1ccc(Cl)cc1Cl was read as IDH1 R132H inh inactive, TrxR1 substrate inactive and rTrxR1 inhibitor inactive.
O=C(O)c1ccccc1C(=O)Nc1ccccc1 was read as IDH1 R132H inh inactive, IL2 activator inactive, BRCA1 expr act inactive, TrxR1 substrate inactive, Giardia killer inactive and rTrxR1 inhibitor inactive.
For CCN1CCN(c2ccc(NC(=O)c3ccccc3F)cc2Cl)CC1 the results were IDH1 R132H inh inactive, IL2 activator inactive, BRCA1 expr act 7.1µM, TrxR1 substrate inactive, Giardia killer inactive and rTrxR1 inhibitor inactive.
For CCC(Sc1nc2c(sc3ccccc32)c(=O)n1CCc1ccc(OC)c(OC)c1)C(=O)N(CC)CC (stereo not given) the results were IDH1 R132H inh inactive, BRCA1 expr act inactive, TrxR1 substrate inactive and rTrxR1 inhibitor inactive.
For CCOC(=O)c1c(C)oc2c1C(=O)c1ccccc1C2=O the results were IDH1 R132H inh inactive, IL2 activator inactive, BRCA1 expr act inactive, TrxR1 substrate inactive, Giardia killer -81.4 and rTrxR1 inhibitor inactive.
Screening Cc1ccc(-c2nnc(-c3ccc(Br)cc3)o2)o1 returned IDH1 R132H inh inactive, IL2 activator inactive, BRCA1 expr act 3.2µM, TrxR1 substrate inactive, Giardia killer inactive and rTrxR1 inhibitor inactive.
`O=C(CSc1ccccc1)Nc1ccc(N2CCOCC2)cc1` gave IDH1 R132H inh inactive, IL2 activator inactive, BRCA1 expr act inconclusive, TrxR1 substrate inactive, Giardia killer inactive and rTrxR1 inhibitor inactive.
